SMILES strings stand for the structures. Values without a mark were called inactive. Results filed as inconclusive are left out. Where a call stands in place of a potency, no number is given. Calls of active or inactive are those of the source. Calls come from the whole dose curve.

For the first assay, the target named is Muscarinic acetylcholine receptor M1 (Homo sapiens) (UniProt P11229). The experiment in a line: Cholinergic receptor muscarinic 1 (CHRM1) small molecule antagonists, cell-based qHTS assay (AID 1963588). Note: nearly all actives have a fitted effect of over 40% in size. As to conditions: CHRM1-CHO antagonist mode, calcium flux fluorescence; series mostly up to 61.5 µM. Summed up: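 CHRM1-CHO calcium-flux assay, antagonist mode. Cells were seeded 18 h, dye-loaded 1 h at 37 C and given compound for 5 min at RT, then acetylcholine was added at 50nM. FDSS fluorescence was read 3 min; 15 concentrations, three runs.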
Sequence of Muscarinic acetylcholine receptor M1 (Homo sapiens) (P11229 whole entry, looked up): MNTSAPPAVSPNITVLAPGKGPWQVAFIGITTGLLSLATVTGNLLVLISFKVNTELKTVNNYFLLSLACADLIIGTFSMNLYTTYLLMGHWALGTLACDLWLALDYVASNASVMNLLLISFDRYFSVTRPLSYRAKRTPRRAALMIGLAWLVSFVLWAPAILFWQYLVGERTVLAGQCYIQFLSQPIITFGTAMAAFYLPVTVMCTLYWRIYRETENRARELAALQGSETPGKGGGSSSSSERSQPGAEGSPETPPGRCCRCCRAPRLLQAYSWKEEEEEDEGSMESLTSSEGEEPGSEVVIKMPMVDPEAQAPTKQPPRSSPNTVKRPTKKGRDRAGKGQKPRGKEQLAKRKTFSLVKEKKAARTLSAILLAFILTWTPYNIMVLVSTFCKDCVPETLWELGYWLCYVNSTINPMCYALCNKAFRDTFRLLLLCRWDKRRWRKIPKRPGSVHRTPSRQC
For the compound `NCCOCCN`, the Potency entry is “inactive”.

With `O=C1OC(CN2CCOCC2)CN1/N=C/c1ccc([N+](=O)[O-])o1` (stereo not drawn), the Potency entry is “inactive”.

For the compound `N[C@H]1C(O)O[C@H](CO)[C@@H](O)[C@@H]1O` (stereo partly drawn), the Potency entry is “inactive”.

`C=C(C)[C@H]1CC=C(C)CC1`: the Potency result was “inactive”.

`CC1=CC[C@@H](C(C)(C)O)CC1`: the Potency result was “inactive”.

Regarding `CCCCCCCCCCCCCCC(=O)O`, the Potency result is “inactive”.

Turning to `CC(COC(=O)c1ccccc1)OC(=O)c1ccccc1` (stereo not drawn), the Potency result is “inactive”.

On to `F[Si-2](F)(F)(F)(F)F`, for which the Potency result was “inactive”.

As for `NNS(=O)(=O)c1ccc(Oc2ccc(S(=O)(=O)NN)cc2)cc1`, the Potency result is “inactive”.

Turning to `O=C(O)CONC(=O)c1ccccc1`, the Potency entry is “inactive”.

As for `OCC1CC2CC1C1CCC(CO)C21` (stereo not drawn), the Potency entry was “inactive”.

As for `O=C1CCC(=O)N1`, the Potency result was “inactive”.

Consider `CCC(=O)OC/C=C(\C)CCC=C(C)C`, for which the Potency entry is “inactive”.

With `CC(O)CNCC(C)O` (stereo not drawn), the Potency result was “inactive”.

As for `OCc1ccccc1O`, the Potency result is “inactive”.

On to `CCOC(=O)c1cccc(N)c1`, for which the Potency result was “inactive”.

Consider `CNCCO`, for which the Potency entry was “inactive”.

As for `N#CCN(CC#N)CCN(CC#N)CC#N`, the Potency entry was “inactive”.

On to `CCCOCCOCCOCCO`, for which the Potency entry is “inactive”.

For the next assay the target is unchanged. The assay is described as follows: Cholinergic receptor muscarinic 1 (CHRM1) small molecule agonists, cell-based qHTS assay (AID 1963589). Note: nearly all actives have a fitted effect of over 35% in size. As to conditions: CHRM1-CHO cells, agonist mode, calcium flux fluorescence; series mostly up to 76.8 µM. Summed up:
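Human M1 in stable CHO line; 18 h plating, 1 h dye load 37 C; cpd added (agonist mode); Ca2+ fluorescence kinetic read, 1 s intervals; 15 conc, 3 runs.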
In general terms: In qHTS, concentration-response curves come from the screen itself.
Turning to `O=Cc1cccc([N+](=O)[O-])c1`, the Potency result is “inactive”.

Regarding `CC(COCCO)OCCO` (stereo not drawn), the Potency result was “inactive”.

On to `NC(=O)N[C@@H](CCC(=O)O)C(=O)O`, for which the Potency entry is “inactive”.

In the case of `COc1ccc2cc(C=O)ccc2c1`, the Potency result is “inactive”.

For the compound `CC(O)CCCCn1c(=O)c2c(ncn2C)n(C)c1=O` (stereo not drawn), the Potency entry was “inactive”.

On to `NC(=O)CCCCC(N)=O`, for which the Potency entry is “inactive”.

For the compound `NCC1CCCC(CN)C1` (stereo not drawn), the Potency entry was “inactive”.

As to `CC(=O)CC(=O)Nc1ccc2[nH]c(=O)[nH]c2c1`, the Potency entry was “inactive”.

Consider `Oc1ccc(O)c2c(O)cccc12`, for which the Potency entry was “inactive”.

As for `CCCOC(C)=O`, the Potency entry was “inactive”.

With `CCCCCCCCCCCC[N+](C)(C)CCCS(=O)(=O)[O-]`, the Potency result was “inactive”.

`CC(C)=C1CC[C@@H](C)CC1=O`: the Potency result is “inactive”.

Turning to `O=C(O)c1ccc([N+](=O)[O-])cc1`, the Potency entry was “inactive”.

`C=CCCCCCCCCC(=O)OCCCC`: the Potency entry is “inactive”.

For `CC(=O)NCCO`, the Potency entry was “inactive”.

As to `NNC(=O)c1cccc(C(=O)NN)c1`, the Potency result was “inactive”.

In the case of `O=C(C(=O)c1ccco1)c1ccco1`, the Potency result is “inactive”.

As for `COc1ccc(Cl)cc1C`, the Potency entry was “inactive”.

`Nc1ncnc2c1ncn2Cc1c(F)cccc1Cl`: the Potency result was “inactive”.

In the case of `NC(=S)Nc1cccc2ccccc12`, the activation was 0.152% [at 6.97 µM].

Turning to `NCCOCCN`, the Potency result is “inactive”.

With `O=C1OC(CN2CCOCC2)CN1/N=C/c1ccc([N+](=O)[O-])o1` (stereo not drawn), the Potency result was “inactive”.

For `N[C@H]1C(O)O[C@H](CO)[C@@H](O)[C@@H]1O` (stereo partly drawn), the Potency result was “inactive”.

`C=C(C)[C@H]1CC=C(C)CC1`: the Potency entry is “inactive”.

With `CC1=CC[C@@H](C(C)(C)O)CC1`, the Potency entry is “inactive”.

Regarding `CCCCCCCCCCCCCCC(=O)O`, the Potency entry is “inactive”.

Regarding `CC(COC(=O)c1ccccc1)OC(=O)c1ccccc1` (stereo not drawn), the Potency result was “inactive”.

Consider `F[Si-2](F)(F)(F)(F)F`, for which the Potency result was “inactive”.

For the compound `NNS(=O)(=O)c1ccc(Oc2ccc(S(=O)(=O)NN)cc2)cc1`, the Potency entry is “inactive”.

On to `O=C(O)CONC(=O)c1ccccc1`, for which the Potency result is “inactive”.

On to `OCC1CC2CC1C1CCC(CO)C21` (stereo not drawn), for which the Potency entry is “inactive”.

Regarding `O=C1CCC(=O)N1`, the Potency result was “inactive”.

For `CCC(=O)OC/C=C(\C)CCC=C(C)C`, the Potency result was “inactive”.

Turning to `CC(O)CNCC(C)O` (stereo not drawn), the Potency entry is “inactive”.

In the case of `OCc1ccccc1O`, the Potency result is “inactive”.

Turning to `CCOC(=O)c1cccc(N)c1`, the Potency result is “inactive”.

As for `CNCCO`, the Potency entry is “inactive”.

As to `N#CCN(CC#N)CCN(CC#N)CC#N`, the Potency entry is “inactive”.

Regarding `CCCOCCOCCOCCO`, the Potency entry is “inactive”.

For the origin of these results see PubChem BioAssay (Tox21).
